# Among all 16,000 compounds or so, about 4,000 (25%) were called active. About 26% were inconclusive and are not listed. Only a sample is shown. Values without a mark were called inactive. Calls follow the shape of the dose curve; as a rule, active = well fitted curve in the direction sought with a large enough effect; inconclusive = small, poorly fitted or top-dose-only effect, or effect the other way; inactive = no such curve, though single readings can be large or run the other way.
# Molecular target: Cytochrome P450 2C9 (Homo sapiens) (UniProt P11712)
# Test: Cytochrome panel assay with activity outcomes
# Conditions: recombinant CYP, pro-luciferin dealkylation, luminescence, p450-cyp2c9; series mostly up to 57.1 µM; activity, negative = inhibition: at the top concentration
# % is scaled to controls: 0 for no effect and ±100 for the full control effect.
# Chain of Cytochrome P450 2C9 (Homo sapiens) (P11712 whole entry, looked up): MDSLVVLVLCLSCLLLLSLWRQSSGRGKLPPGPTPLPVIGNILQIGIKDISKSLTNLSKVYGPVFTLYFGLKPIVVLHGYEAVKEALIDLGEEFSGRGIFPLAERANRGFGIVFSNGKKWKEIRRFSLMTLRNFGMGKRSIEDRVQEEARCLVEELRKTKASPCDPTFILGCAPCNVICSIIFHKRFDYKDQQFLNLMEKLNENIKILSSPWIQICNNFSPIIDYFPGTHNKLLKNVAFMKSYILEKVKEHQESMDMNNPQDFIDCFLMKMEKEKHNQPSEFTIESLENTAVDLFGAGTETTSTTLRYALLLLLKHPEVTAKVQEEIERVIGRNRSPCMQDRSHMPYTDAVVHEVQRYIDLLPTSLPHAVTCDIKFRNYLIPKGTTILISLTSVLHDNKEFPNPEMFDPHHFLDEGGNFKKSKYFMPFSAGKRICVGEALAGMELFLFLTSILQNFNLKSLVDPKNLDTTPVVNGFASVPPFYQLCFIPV
Compound,AC50,"activity, negative = inhibition"
Cc1ccc(NC(=O)Nc2ncccc2C)cc1,28.2 µM (active),
CNc1csc(C)c(C)c1=O,,6.4%
COC(=O)NCC(c1cccnc1)N1CCN(c2ccccc2OC)CC1 (configuration not stated),,-25.7%
O=C(Nc1nnc(SCc2ccc(Cl)cc2Cl)s1)C1COc2ccccc2O1 (configuration not stated),7.08 µM (active),
COc1ccc(/C=N/NC(=O)C2CCN(c3ncc(C(F)(F)F)cc3Cl)CC2)cc1,,-9.1%
Cc1cc(NCCO)c2ccccc2n1,,-11.5%
Cc1cc(C)c2nc(-c3ccccn3)cc(C(=O)Nc3ccc(S(=O)(=O)Nc4cc(C)on4)cc3)c2c1,7.08 µM (active),
COC(=O)N1CCC2(CCN(C(=O)Nc3cccc(F)c3)CC2)CC1,,-13%
N#Cc1ccc(CN2CCC3(CC2)CCN(S(=O)(=O)c2ccccc2)CC3)cc1,inactive,
Cc1ccccc1Cn1cc(NC(=O)CSc2nc3c(c(C(F)(F)F)n2)CCc2ccccc2-3)cn1,1.78 µM (active),
Cc1nc2cnc(N(C)C)nc2n(C)c1=O,,-11.2%
C=CCc1cccc(C2Nc3ccccc3C(=O)N2O)c1O (configuration not stated),5.01 µM (active),
O=c1c(-c2ccccc2)nc2cncnc2n1-c1ccccc1,15.8 µM (active),
CC(=O)c1ccc(NC(=O)C(Cc2ccccc2)NC(=O)c2ccco2)cc1 (configuration not stated),14.1 µM (active),
Nc1cc(Cl)nc(N/N=C/c2ccccc2[N+](=O)[O-])n1,,15.6%
CN1CCC(=NNC(=O)CSCc2ccccc2)CC1,,-24.9%
Cc1ccc(S(N)(=O)=O)cc1NC(=O)/C=C/c1cccs1,inactive,
Cn1c(N)c(N=Nc2ccc(S(N)(=O)=O)cc2)c(=O)n(C)c1=O,,5.29% [at 11.4 µM]
NC(N)=NC(=O)c1nc(Cl)c(N2CCCCCC2)nc1N,,-10.5%
Nc1ncnc2c1nc(Sc1ccc(Cl)cc1)n2[C@@H]1O[C@H]2COP(=O)(O)O[C@@H]2[C@H]1O,,-10%
Cc1ccc(OCC(=O)NNC(=O)CCC(=O)NCc2ccccc2)cc1,,-12%
Nc1nc(-c2cccnc2)cc(-c2cc(-c3cccnc3)nc(N)n2)n1,,-11.2% [at 11.4 µM]
CCN(CC)c1ncnc2c1sc1nc(C)cc(C)c12,17.8 µM (active),
O=C(CCN1CCN(c2ccccc2F)CC1)Nc1ccccc1F,3.98 µM (active),

Compound,AC50,"activity, negative = inhibition"
COc1cccc(Cn2c(=O)c(CCc3ccccc3)nc3cnc(N4CCN(C)CC4)nc32)c1,25.1 µM (active),
CCCC[C@@H]1C[C@H]1C(NC(=O)c1cccs1)c1ccccc1C(F)(F)F (some centres not stated),1 µM (active),
CN1CCN(c2ncc3ncc(=O)n(Cc4cccs4)c3n2)CC1,,-7.33%
COC(=O)N1CCC[C@@]2(CCN(C(=O)Nc3ccccc3)C2)C1,,0.884%
N#Cc1cccc(-c2nccc(NCc3cccnc3)n2)c1,,-11.5% [at 2.29 µM]
O=C(NCc1ccccc1)C(c1cccs1)N(Cc1cccs1)C(=O)c1cnccn1 (configuration not stated),15.8 µM (active),
CCc1c(O)nc2sc3ccccc3n2c1=O,3.16 µM (active),
CSC1=C(C#N)C(c2ccccc2Cl)C2=C(N1)c1ccccc1C2=O (configuration not stated),1 µM (active),
CCOc1ccc(-c2nnc3ccc(SCC(=O)NCc4ccco4)nn23)cc1,11.2 µM (active),
N[C@H](C(=O)O)[C@@H]1[C@@H](C(=O)O)C1(F)F,,-13.7%
O=C(c1cnc(N2CCN(c3ncccn3)CC2)c2ccccc12)N1CCN(c2ncccn2)CC1,6.31 µM (active),
CCC(=O)N[C@@H]1Cc2ccccc2[C@@H](c2ccccc2)C1,inactive,
NS(=O)(=O)c1nc(S(=O)(=O)O)c2[nH]cnc2n1,,-8.54% [at 11.4 µM]
COC(Cc1nnc(SC)n1-c1ccccc1)OC,,-7.18%
NS(=O)(=O)c1ccc(NCc2nc3ccccc3[nH]2)cc1,,7.25% [at 11.4 µM]
COc1cccc(C(=O)n2c(SC)nc3cc4c(cc32)OCCO4)c1,20 µM (active),
O=C(Nc1ccccc1)N[C@H]1C[C@H](C(=O)O)Nc2cc(Cl)cc(Cl)c21,,-19.5%
CCSC[C@@H](N)C(=O)O,,4.58% [at 11.4 µM]
CSC(=NC#N)N1CCN(c2ccc(Cl)cc2)CC1,5.01 µM (active),
CC1=NN(c2ccccc2)C(=O)[C@@H]1N=Nc1ccc(S(N)(=O)=O)cc1,,3.33% [at 11.4 µM]
O=C(c1ccccc1-c1nc(-c2ccccc2)no1)N1CCOCC1,14.1 µM (active),
COCCCNC(=O)C(=O)N/N=C/c1ccc(OCC(=O)Nc2cccc(Cl)c2C)c(OC)c1,,-2.04%
O=C1C2=C(Nc3cc([N+](=O)[O-])ccc3N2)O[C@@H]1c1ccc([C@H]2OC3=C(Nc4ccc([N+](=O)[O-])cc4N3)C2=O)cc1,,-18.7% [at 11.4 µM]

# Reference: PubChem BioAssay AID1851 (National Center for Advancing Translational Sciences (NCATS), 2009)
